# Autofluor 339: intrinsic fluorescence of library compounds, ex339/em460 – biochemical, MLSMR library, data from DPM-DC assay, artefact control, profiling panel; compound autofluorescence, ex339/em460 nm, NADH buffer; active compounds read high; 1 = no-compound wells, NADH background; AID 709, 2007; fluorescence fold increase at 10 µM; 65,000 compounds, 5.5% hits;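 active = at 10 µM, mean starting fluorescence two-fold or more over control wells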;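 note: signal is the first read of a kinetic run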
# NADH coupling: inhibitors of PK/LDH coupling enzymes, profiling panel, artefact control, biochemical, MLSMR library; coupled PK/LDH NADH assays, four targets; IC50, µM (doses to about 10 µM), for the others: at the top dose inhibition; 65,000 compounds, 0.02% hits; AID 774, 2007;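 active = single-dose screening hits from any of four coupled enzyme assays that gave an IC50 when retested across doses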;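 note: the DPM-DC format reads NADH fluorescence rather than 340 nm absorbance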
# A340 absorber: compound light absorbance at 340 nm, profiling panel, artefact control, biochemical, MLSMR library, data from PS, PMK, MK assays. compound absorbance at 340 nm, fold over control. fold change at 10 µM. 65,000 tested, under 10 active. AID 708, 2007;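 active = at 10 µM dose, initial 340 nm absorbance at least 2 fold that of control wells; inactive = change under 2 fold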;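 note: initial absorbance extrapolated from kinetic A340 decline of NADH oxidation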
# DPM-DC inhibit: S. pneumoniae DPM-DC inhibitors, primary screen, biochemical, PK/LDH-coupled NADH fluorescence; diphosphomevalonate decarboxylase (Streptococcus pneumoniae D39); purified DPM-DC; calls only at 10 µM; 65,000 compounds, 0.49% hits;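 active = the 320 compounds with the highest percent inhibition in the single-dose primary screen, excluding strongly autofluorescent ones, cut at about 32% in these data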;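 note: kinetic rate of NADH fluorescence loss reporting ADP formed by the decarboxylase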
# MK inhibit: S. pneumoniae MK inhibitors, primary screen, biochemical, PK/LDH-coupled NADH absorbance | 65,000 compounds, 0.48% hits | purified MK, PK/LDH-coupled NADH absorbance 340 nm | inhibition, % at 10 µM | AID 555, 2006 | mevalonate kinase [Streptococcus pneumoniae D39];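 active = ranked among the strongest by inhibition in the single 10 µM screen, a fixed top-ranked set picked for dose follow-up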
# Spn PMK inh: S. pneumoniae PMK inhibitors, primary screen, biochemical, mevalonate pathway, pilot trial included; phosphomevalonate kinase (Streptococcus pneumoniae D39); purified PMK, PK/LDH-coupled NADH absorbance 340 nm; inhibition, % at 10 µM; 65,000 compounds, 0.49% hits; AID 539, 2006;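 active = top-ranked compounds by inhibition in the single 10 µM screen, taking a fixed number of the strongest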;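 note: 0% = full reaction with DMSO carrier and 100% = background rate without enzyme reaction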
# Numbers without * were called inactive; i = inactive; · = no result shown; + = active, no number; [ ] = remark or other dose. Rows were chosen to be rich in hits. Some 6.3% of all compounds tested hit in one or more screens of this group.
SMILES,Autofluor 339,NADH coupling,A340 absorber,DPM-DC inhibit,MK inhibit,Spn PMK inh
O=c1c2ccccc2nc2n1CCCCN2,3.8*,6%,1.1,·,3,9
COc1ccc(-n2c(SCC(=O)Nc3ccccc3)nc3c(c2=O)SCC3)cc1,1.1,3%,1.1,i,0,4
Nc1cccc2c1C(=O)N(c1ccccc1)C2=O,2.3*,2%,1,+[fluoresces],0,9
CC1=C(C(=O)OCC2CCCO2)C(c2ccncc2)C2=C(CC(C)(C)CC2=O)N1 (configuration not stated),2.1*,1%,1.1,·,2,0
CCOC(=O)CSc1nc2ccc(N3CCOCC3)cc2c(=O)n1Cc1ccc2c(c1)OCO2,2.3*,6%,1,i,10,8
CCCc1cc(C(=O)Nc2cc(OC)c(Cl)cc2OC)no1,1.1,2%,1,i,4,2
COC(=O)c1cc(OC)c(OC)cc1NC(=O)c1ccccc1,2.2*,2%,1.1,·,1,3
O=C(Nc1ccccc1C(=O)OCC(=O)N1CCc2ccccc2C1)c1ccco1,1.4,0%,1.1,i,0,0
O=C(COc1cnc2ccccc2n1)NCCC1=CCCCC1,2,16%,1.1,+,2,11
CN(C)Cc1nc2ccccc2c(=O)n1Cc1nc(-c2cc3ccccc3o2)cs1,0.84,19%,1,+,4,19
O=C(CN1c2cccc3cccc(c23)S1(=O)=O)NCc1ccc2c(c1)OCO2,1.8,7%,1.1,i,2,2
Cc1oc2ccc(O)c(CN3CCOCC3)c2c1C(=O)c1ccc(Cl)cc1,1.1,8%,1.1,i,10,13
Cn1c(C(=O)NCc2ccccn2)cc2c(=O)n3ccccc3nc21,4.9*,6%,1.1,·,3,9
Cn1c(-c2ccc(F)cc2)cnc1SCC(=O)Nc1ccccc1N1CCOCC1,1.2,2%,0.98,i,8,4
C=C(C)Cn1c(N2CC(C)CC(C)C2)nc2c1c(=O)[nH]c(=O)n2C (configuration not stated),1.1,2%,0.97,i,3,5
COc1cc(NC(=O)c2cc3c(=O)n(C)c4ccccc4c3n2C)cc(OC)c1OC,2*,4%,1.1,·,8,0
CCOC(=O)C(C)Sc1ccc2nnc(-c3ccc(F)cc3)n2n1 (configuration not stated),2.1*,8%,1,i,0,15
N#Cc1c(NC(=O)COC(=O)C2CC3C=CC2C3)oc(-c2ccccc2)c1-c1ccccc1 (configuration not stated),1.3,2%,1,i,4,0
Cn1nc(-c2ccc(Cl)cc2)c2cc(C(=O)NC3CC3)sc21,2.1*,3%,1.1,·,0,6
O=c1c2cc(N3CCOCC3)ccc2[nH]c(=S)n1CCCN1CCCCC1,2.1*,5%,1,i,0,16
COC(=O)c1c(NC(=O)CN2CCC(C)CC2)c2c(C)cccc2n1C,1.2,5%,1.1,i,8,6
CCCCn1c2nc3ccccc3nc2c2c(=O)n(CCC)cnc21,3.9*,9%,1.1,·,7,11
OC1(CN2CCOCC2)C2CN3CCN(C2)CC1(c1ccccc1)C3 (configuration not stated),1.1,12%,0.98,i,9,28*
Cc1cc(N2CCCC2)n2nc(C)nc2n1,1.1,4%,1,i,6,5
CCN(CC)CCNC(=O)c1cc2c(=O)n(C)c3ccccc3c2n1C,1.7,4%,1.1,i,3,0
SMILES,Autofluor 339,NADH coupling,A340 absorber,DPM-DC inhibit,MK inhibit,Spn PMK inh
Cc1cc(N2CCC(C(=O)NC3CCCCC3)CC2)nc(-c2ccccc2)n1,1.1,3%,1,i,3,6
Cc1ccccc1NC(=O)CSc1nc(N)c(C#N)c(-c2cccs2)c1C#N,1.6,5%,1,i,0,8
COC(=O)C1C(=O)c2c(n[nH]c2C)CC1(C)C (configuration not stated),1.1,3%,1,i,5,1
Cc1ccc(S(=O)(=O)n2nc(-c3cccnc3)nc2N)cc1,1.1,4%,1,i,9,3
Cc1oc2nc(SCCCC(=O)NCCO)nc(N)c2c1C,1,6%,1,i,7,11
Cc1ccc2oc(-c3ccc(NC(=O)CC(C)C)cc3)nc2c1,2.2*,3%,1.1,·,2,4
Cc1ccc(-c2cn3nc(C)c(C)nc3n2)cc1,2.9*,4%,1,·,8,12
Clc1cc(Br)ccc1OCCOCCN1CCOCC1,1.1,15%,1,i,44*,1
CCc1nnc2sc(-c3ccc(NC(=O)c4ccc5c(c4)OCCO5)cc3)nn12,3.9*,4%,1.1,·,8,0
O=C(CSc1nnc(-c2cccs2)n1CC1CCCO1)c1cc2ccccc2o1 (configuration not stated),1.1,7%,1.1,i,9,12
CCOC(=O)c1c(C)n(OCc2ccccc2)c2ccc3c(no[n+]3[O-])c12,0.98,4%,0.99,+,7,6
COc1nc(-c2ccccc2)ccc1-c1noc(-c2ccco2)n1,1.9,7%,1.1,i,5,3
COc1ccc(C2C(=O)N(C3CCCCC3)CC(=O)N2CCc2ccccc2)cc1OC (configuration not stated),1,9%,1,i,0,26*
Nn1c(SCC(=O)Nc2ccc(S(=O)(=O)N3CCCC3)cc2)nnc1C(F)(F)F,1,2%,1,i,10,10
COc1ccc(N=c2oc3cc(O)ccc3cc2C(=O)NCC2CCCO2)c(OC)c1 (configuration not stated),3.8*,9%,1.1,·,4,13
CCC(C)NC(=O)CNC(=O)Cn1c(C)cc2ccccc2c1=O (configuration not stated),1.2,7%,1.1,i,8,0
O=C(CN1C(=O)CCC1=O)Nc1nc(-c2nc3ccccc3s2)cs1,2.1*,4%,1.1,·,5,3
CCOC(=O)c1cnn2c(C(F)(F)F)cc(-c3ccccc3)nc12,2.2*,8%,1.1,·,2,14
Cc1nc(NCCCn2ccnc2)c2ccccc2n1,1,7%,1,i,6,15

# Screens deposited in PubChem BioAssay by SRMLSC.
